# About 83,000 compounds went through this panel and 20% of them were active in at least one assay; those are over-represented in the sample as a whole.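 Activity criterion: percent growth below 10, measured after cells in 96-well plates were exposed to a single compound concentration for 48 hours.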 Values without a mark were called inactive. Active and inactive are the calls of the source.
# Tested on: MDA-MB-468 breast
# Assay: NCI-60 one-dose screen, 48 h (100 = growth as untreated, 0 = no growth, -100 = all killed)
# Details: 10 µM unless noted
row,SMILES,growth
1,COc1ccc(-c2cc(/C=C3\C(=O)Nc4ccc(OC)cc43)[nH]n2)cc1,19%
2,COC(=O)[C@H]1CCCN1C(=O)[C@H]1CCCN1C(=O)[C@H](Cc1c[nH]c2ccccc12)NC(=S)Nc1cc(C(F)(F)F)cc(C(F)(F)F)c1,61%
3,COc1ccc(Cn2c(NCCCN(C)C)nc(=O)n(Cc3ccc(F)cc3)c2=O)cc1,85.8%
4,COCc1c(-c2ccc(NC(=O)Nc3cc(C(F)(F)F)ccc3F)c(F)c2)c2c(N)ncnn2c1CN1CCOCC1,-54.8% (active)
5,COc1cc(N2CCC(N(C)C)CC2)ccc1Nc1ncc(Cl)c(Nc2ccccc2P(C)(C)=O)n1,-38.3% (active)
6,NCCOc1ccccc1/C=C1\c2ccccc2-c2ccc([N+](=O)[O-])cc21,-36.1% (active)
7,CCC1=C[C@H]2CN(CCc3c([nH]c4ccccc34)[C@@](C(=O)OC)(c3cc4c(cc3OC)N(C)[C@H]3[C@@](O)(C(=O)OC)[C@H](OC(C)=O)[C@]5(CC)[C@@H]6C[C@@H]6CN6CC[C@]43[C@@H]65)C2)C1,7.4% (active)
8,O=C(CSc1ncc(-c2ccccc2)n1-c1ccccc1)Nc1ccc(-c2nc3ccccc3s2)cc1,15.4%
9,N#C/C(=C\c1ccc(-c2ccc(Cl)cc2)o1)C(=O)Nc1ncc(Cc2ccc(Cl)cc2)s1,77.9%
10,CC(C)(C)c1ccc(OCCOC(=O)CBr)cc1,87.6%
11,Nc1nc(N)c2c(n1)NC(c1ccc(F)cc1)C1CCc3ccccc3C1=N2 (stereo not given),5.4% (active)
12,COc1ccc(/C=N/Nc2cc(=O)[nH]c3ccc(Cl)cc23)cc1,78%
13,CN1CCN(CCOc2cc(OC3CCOCC3)c3c(Nc4c(Cl)ccc5c4OCO5)ncnc3c2)CC1,25.8%
14,Clc1ccc2c(NCCCN3CCOCC3)c3oc4ccccc4c3nc2c1,35.7%
15,COc1ccccc1NC(=O)OCC12COCN1COC2,101%
16,Cc1cc(=O)n2nnc3cc(Cl)c(Cl)cc3n12,67%
17,O=C(CSc1nc2ccccc2c(=O)n1-c1ccccc1)Nc1ccc(C(=O)/C=C/c2ccc(Cl)cc2)cc1,121%
18,O=C1OC(=O)C2C3CC(c4ccccc43)C12 (stereo not given),121%
19,CC(=O)NCC(=O)Nc1ccc(-c2nnc3ccccn23)nc1.CC(=O)NCC(=O)Nc1ccc(-c2nnc3ccccn23)nc1.[Pt+2],116%
20,COc1cc2oc(-c3cccc(NC(=O)c4cc(N)ccc4Cl)c3)cc(=O)c2c(OC)c1OC,95.3%
21,CCCn1cnc2c(c1=N)C(c1ccc(F)cc1)c1sc3c(F)cccc3c1O2 (stereo not given),58.4%
22,O=C(/C=C/c1cc(CN2CCOCC2)c(O)c2ncccc12)c1cc(CN2CCOCC2)c(O)c2ncccc12,4.37% (active)
23,O=C1CSC(c2ccccc2Cl)N1c1nnc(Cn2nnc3ccccc32)o1 (stereo not given),82.7%
24,CN(C)c1ccc(-c2cc(-c3cccc(NS(C)(=O)=O)c3)nc(N)c2C#N)cc1,-20.1% (active)
25,CC(C)CC(NC(=O)CN(Cc1ccccc1)S(C)(=O)=O)C(=O)O (stereo not given),99.6%
